Bioassay records deposited in PubChem by National Center for Advancing Translational Sciences (NCATS).
Shown is part of a subset that was picked to be rich in hits.
p53ts 39C tox = kills p53ts cells at the nonpermissive temperature. Potency, µM (top dose mostly 46.1 µM), hits mostly cytotoxic. H1299-p53A138V viability at 39C, ATP luminescence, 24 h. 1.5% of 130,000 active; also: nearly all actives have a fitted effect of over 55% in size
IMPase inh = IMPase inhibition in cells. P97697. CHO-M1 cells, IP1 accumulation, HTRF TR-FRET ratio. inhibition (IP1 accumulation), % at 46.1 µM. 120,000 tested, under 10 active. AID 901; active = well fitted curve in the direction sought with a large enough effect in the signal ratio, not every such curve was filed as active; inconclusive = small, poorly fitted or top-dose-only effect, or a change in a side signal; inactive = no such curve, though single readings can be large or run the other way; the % refers to the signal ratio;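 also: cells stimulated with carbachol in lithium chloride buffer; higher means more IMPase inhibition seen as more IP1 and lower FRET ratio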
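Measured: the HTRF emission ratio (665/620 nm) plus the 620 nm donor channel, each fitted to the Hill equation to give AC50. Cells were CHO-M1 given compounds up to 46 uM and a 30 min carbachol stimulation at 37C.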
Hsp90 Hop PPI = changes Hsp90-Hop TPR2A binding signal, up or down; AlphaScreen TPR2A-His6 binding biotin-Hsp90 C-terminal peptide; Potency, µM (titrated, usually from 57 µM); 0.44% of 71,000 active; active = well fitted curve in either direction with a large enough effect; inconclusive = small, poorly fitted or top-dose-only effect, or another doubt
IkB sig inh = IkB pathway inhibition in ABC-DLBCL cells; ABC-DLBCL IkBa-CBG/CBR dual luciferase ratio, 4 h; response scale: scaled: untreated 0%, proteasome inhibitor 100%; 0.04% of 110,000 active; Potency, µM (series often up to 57.1 µM); active = well fitted curve in the direction sought with a large enough effect in the signal ratio, not every such curve was filed as active; inconclusive = small, poorly fitted or top-dose-only effect, or a change in a side signal; the % refers to the signal ratio;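 also: the direction sought is a rising ratio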
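Luminescence ratio of IκBα-fused green versus native red beetle luciferase in OCI-Ly3 cells, 4 h post-doxycycline with compound; red signal alone, scaled from basal (0%) to zero light (-100%), flagged nonspecific or cytotoxic effects.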
p53ts 32C tox = cytotoxicity in p53ts cells at permissive temperature | H1299-p53A138V at 32C, ATP luminescence viability, 24 h | Potency, µM (highest dose often 46.1 µM), most hits filed as cytotoxic | 0.93% of 130,000 active | AID 924; also: nearly all actives have a fitted effect of over 55% in size
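Viability by ATPlite luminescence after 24 h compound treatment (up to 46 uM) at the permissive 32C. Cells are H1299 carrying p53 A138V. Scale runs from DMSO basal to 100 uM tamoxifen as full kill; AC50 from Hill fits.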
Luciferase inh = inhibitors of firefly luciferase | AID 411 | 2.2% of 72,000 active | purified firefly luciferase, luminescence, 8 min | Potency, µM (titrated, usually from 57.1 µM), hits mostly inhibitors | P08659; also: nearly all actives have a fitted effect of over 40% in size
Target sequence (P08659 whole entry, looked up): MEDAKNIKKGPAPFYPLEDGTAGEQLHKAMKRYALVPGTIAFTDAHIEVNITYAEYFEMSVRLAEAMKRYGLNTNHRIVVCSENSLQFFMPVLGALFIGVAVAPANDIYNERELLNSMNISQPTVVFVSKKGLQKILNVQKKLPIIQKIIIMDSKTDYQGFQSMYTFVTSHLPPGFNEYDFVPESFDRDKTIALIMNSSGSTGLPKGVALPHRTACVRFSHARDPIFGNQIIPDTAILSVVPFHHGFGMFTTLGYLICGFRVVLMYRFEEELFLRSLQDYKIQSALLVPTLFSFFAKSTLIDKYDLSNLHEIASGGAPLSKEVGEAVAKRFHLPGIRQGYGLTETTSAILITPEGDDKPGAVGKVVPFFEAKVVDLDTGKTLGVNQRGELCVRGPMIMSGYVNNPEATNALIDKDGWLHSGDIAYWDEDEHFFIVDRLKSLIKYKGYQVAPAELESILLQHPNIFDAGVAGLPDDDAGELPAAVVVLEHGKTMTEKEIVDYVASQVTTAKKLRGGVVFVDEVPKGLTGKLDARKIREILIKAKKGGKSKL
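Compounds were tested as concentration series (qHTS) against purified P. pyralis luciferase with luciferin and 10 uM ATP in 50 mM imidazole pH 7.2, 50 mM KCl, 7 mM MgCl2, 0.01% Tween 20, 0.05% BSA. Luminescence was read after 8 min at ambient temperature.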
Of the large screens only hits and unclear results are named; the others gave an inactive call; ! = a repeat was not active. Unless noted, calls follow the shape of the dose curve; as a rule, active = well fitted curve in the direction sought with a large enough effect; inconclusive = small, poorly fitted or top-dose-only effect, or another doubt; inactive = no such curve, though single readings can be large; an effect the other way counts as inactive or inconclusive.

O=C(O)/C=C\c1ccc[c]([Sb](=[O])([OH])[OH])c1	none (no result: IMPase inh)
CN1CCN(c2ccc3nc(-c4ccc5nc(-c6ccc(O)cc6)[nH]c5c4)[nH]c3c2)CC1	Luciferase inh 4µM (no result: IMPase inh)
CCc1ccccc1Nc1nn2c(=O)c3ccc(C(=O)Nc4cc(C)cc(C)c4)cc3nc2s1	p53ts 39C tox 4µM, IkB sig inh inconclusive, p53ts 32C tox 3.2µM (no result: IMPase inh, Hsp90 Hop PPI, Luciferase inh)
[Cd+2].[Cl-].[Cl-]	p53ts 39C tox 1.3µM, IkB sig inh 4µM (no result: IMPase inh, p53ts 32C tox, Luciferase inh)
O=C(c1ccccc1)[C@H]1[C@H](c2ccccc2[N+](=O)[O-])N1C1CCCCC1 (stereo partly specified)	IkB sig inh 5µM (no result: IMPase inh)
CCOc1ccc2nc(NC(=O)c3cccn(Cc4ccc(C)cc4)c3=O)sc2c1	none (no result: IMPase inh, Hsp90 Hop PPI, Luciferase inh)
CCN(CC)CCCN=Cc1c(O)n(Cc2ccc(F)cc2)c(=O)[nH]c1=O	IMPase inh inconclusive, Luciferase inh 13µM
FC(F)(F)c1nc2ccc(SSc3ccc4nc(C(F)(F)F)[nH]c4c3)cc2[nH]1	none (no result: IMPase inh)
CC[C@H]1[C@@H]2C[C@@H]3[C@@H]4N(C)c5ccccc5[C@@]45C[C@@H]([C@H]2[C@@H]5O)N3[C@@H]1O	none (no result: p53ts 39C tox, IMPase inh, p53ts 32C tox)
CCCCc1ccc(C(=O)O)nc1	Hsp90 Hop PPI 2.5µM
CCN(CC)CCN=Cc1c(O)n(Cc2ccccc2)c(=O)[nH]c1=O	none (no result: p53ts 39C tox, Hsp90 Hop PPI, IkB sig inh, p53ts 32C tox, Luciferase inh)
O=c1cccc2n1C[C@@H]1C[C@H]2CN2CCCC[C@H]12	none (no result: p53ts 39C tox, IMPase inh, p53ts 32C tox)
CN(C)C(=O)Oc1ccc(OC(=O)c2ccccc2)cc1	Luciferase inh 16µM
CC1=NN=C(c2ccc(N)cc2)c2cc3c(cc2C1)OCO3	Hsp90 Hop PPI inconclusive, Luciferase inh 2µM!
CCN1C[C@@]2(C)CC[C@H](O)[C@@]34[C@@H]5C[C@H]6[C@H](O)[C@@H]5[C@](O)(C[C@@H]6OC)[C@H](C[C@@H]23)[C@H]14	none (no result: p53ts 39C tox, IMPase inh, p53ts 32C tox)
Oc1ccc2c3c1O[C@H]1c4c(c5ccccc5n4Cc4ccccc4)C[C@]4(O)[C@H](C2)N(CC2CC2)CC[C@@]314	p53ts 39C tox 32µM, IkB sig inh inconclusive, p53ts 32C tox inconclusive
C[C@H]1CC[C@@H]2[C@@H](C)C(=O)O[C@H]3O[C@@]4(C)CC[C@@H]1[C@]32OO4	none (no result: p53ts 39C tox, IMPase inh, p53ts 32C tox)
CCOC(=O)c1ccc(NC(=O)c2cccn(Cc3ccccc3F)c2=O)cc1	p53ts 39C tox inconclusive (no result: IMPase inh, Hsp90 Hop PPI, Luciferase inh)
COC(=O)[C@]1(C)CC[C@@]2(C)CC[C@@]3(C)C4=CC=C5C(=CC(=O)C(O)=C5C)[C@@]4(C)CC[C@@]3(C)C2C1 (stereo partly specified)	p53ts 39C tox 13µM, p53ts 32C tox 10µM (no result: IMPase inh, Hsp90 Hop PPI, IkB sig inh, Luciferase inh)
COc1ccc2nc(NC(=O)c3nc(S(=O)(=O)Cc4cccc(C)c4)ncc3Cl)sc2c1	p53ts 39C tox 10µM, IkB sig inh inconclusive, p53ts 32C tox 20µM (no result: IMPase inh, Hsp90 Hop PPI, Luciferase inh)
Cc1ccc2nc(N3CCN(C)CC3)[nH]c2c1	none
C[C@@H]1O[C@H](O[C@H]2C[C@@H](O)[C@]3(CO)[C@H]4[C@H](O)C[C@]5(C)[C@@H](C6=CC(=O)OC6)CC[C@@]5(O)[C@H]4CC[C@]3(O)C2)[C@@H](O)[C@H](O)[C@H]1O	IkB sig inh inconclusive (no result: p53ts 39C tox, IMPase inh, p53ts 32C tox)
Cc1ccc(C(=O)Nc2c(C(=O)Nc3ccc(C)c(C)c3)sc3nc(C)cc(C)c23)cc1	p53ts 39C tox 6.3µM (no result: IMPase inh, Hsp90 Hop PPI, Luciferase inh)
CCCCn1c(O)c(C=NC2CCCCC2N)c(=O)[nH]c1=O (stereo unspecified)	IMPase inh inconclusive
CCCN1CCc2cccc3c2[C@@H]1Cc1ccc(O)c(O)c1-3	p53ts 39C tox inconclusive
C[C@H](CC(C#N)(c1ccccc1)c1ccccc1)N1CCCCC1	none (no result: IMPase inh)
O=C(Cn1c(=O)n(Cc2ccccc2)c(=O)c2sc3ccccc3c21)NCc1ccccc1Cl	p53ts 39C tox 32µM, p53ts 32C tox 13µM (no result: IMPase inh, Hsp90 Hop PPI, Luciferase inh)
CCCCCCn1c(O)c(C=NC2CCCCC2N)c(=O)[nH]c1=O (stereo unspecified)	p53ts 39C tox 5µM, p53ts 32C tox 4µM, Luciferase inh 1.3µM
NNc1c(C(N)=O)c2c(N)ncnc2n1[C@@H]1O[C@H](CO)[C@@H](O)[C@@H]1O	IkB sig inh inconclusive (no result: p53ts 39C tox, IMPase inh, p53ts 32C tox)
CCCOC(=O)COc1cc(C)cc2oc(=O)c3c(c12)CCC3	none
